Test results taken from PMC4336329 (PLoS ONE, 2015).
Out of some 310,000 compounds screened, about 14,000 (4.5%) showed an effect of 50% or more. The effect is printed as a negative number. This excerpt belongs to a sample that is enriched for strong results.

These molecules were tested against human ether-à-go-go-related gene (hERG) potassium channel (human, UniProt Q12809) (assay: primary screen, population patch clamp on CHO cells stably expressing hERG; higher = less effect of the substance).
human ether-à-go-go-related gene (hERG) potassium channel, sequence (Q12809 whole entry, looked up): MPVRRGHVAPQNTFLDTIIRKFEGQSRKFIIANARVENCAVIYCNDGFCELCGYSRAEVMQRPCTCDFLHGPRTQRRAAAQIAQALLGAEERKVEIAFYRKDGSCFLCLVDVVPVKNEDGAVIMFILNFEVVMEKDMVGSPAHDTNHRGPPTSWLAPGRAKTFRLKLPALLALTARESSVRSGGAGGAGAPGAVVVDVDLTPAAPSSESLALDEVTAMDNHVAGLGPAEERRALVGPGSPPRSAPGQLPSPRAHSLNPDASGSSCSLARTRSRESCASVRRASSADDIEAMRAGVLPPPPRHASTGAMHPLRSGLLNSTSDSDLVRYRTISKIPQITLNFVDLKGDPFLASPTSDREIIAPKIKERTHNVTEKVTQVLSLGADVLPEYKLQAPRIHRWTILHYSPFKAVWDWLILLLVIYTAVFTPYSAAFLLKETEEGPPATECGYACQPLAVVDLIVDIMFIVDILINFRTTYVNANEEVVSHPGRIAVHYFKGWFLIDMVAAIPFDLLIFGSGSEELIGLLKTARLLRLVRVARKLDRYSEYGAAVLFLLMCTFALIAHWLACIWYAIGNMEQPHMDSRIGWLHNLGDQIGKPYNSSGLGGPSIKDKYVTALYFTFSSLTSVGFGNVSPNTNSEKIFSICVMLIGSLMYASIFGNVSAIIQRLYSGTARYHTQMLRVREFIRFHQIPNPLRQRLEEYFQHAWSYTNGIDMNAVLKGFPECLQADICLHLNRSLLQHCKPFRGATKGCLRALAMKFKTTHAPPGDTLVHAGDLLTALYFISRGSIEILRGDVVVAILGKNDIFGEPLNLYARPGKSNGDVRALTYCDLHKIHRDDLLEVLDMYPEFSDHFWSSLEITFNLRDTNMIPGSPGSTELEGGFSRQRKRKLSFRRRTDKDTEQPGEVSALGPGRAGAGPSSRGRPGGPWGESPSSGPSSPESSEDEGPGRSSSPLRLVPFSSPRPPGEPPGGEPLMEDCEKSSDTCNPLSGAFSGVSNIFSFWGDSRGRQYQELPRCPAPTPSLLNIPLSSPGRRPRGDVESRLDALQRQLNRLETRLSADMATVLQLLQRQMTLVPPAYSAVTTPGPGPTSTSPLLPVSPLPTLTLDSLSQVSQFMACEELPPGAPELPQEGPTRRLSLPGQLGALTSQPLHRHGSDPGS
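Also: peak tail current of the secondary pulse compared with the same well before compound.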

| Compound | hERG current change (%, negative = inhibition) at 10uM [%] |
| --- | --- |
| COc1cc(C(=O)NC2CCN(Cc3nnnn3Cc3ccc(F)cc3)CC2)cc(OC)c1OC | -0.888 |
| Cn1c(SCC#N)nnc1-c1ccc2c(c1)OCO2 | 16.9 |
| CCOC(=O)CC1C(=O)NCCN1C(=O)c1ccc(Cl)cc1 (stereo not drawn) | 12.9 |
| CCN1CCN(Cc2nc3cc(NC(=O)COc4ccc([N+](=O)[O-])cc4)ccc3n2C)CC1 | -18.7 |
| O=C(O)C(=O)O.O=C(c1cccnc1)N1CCN(Cc2ccccc2Br)CC1 | 4.7 |
| O=C(c1ccc2c3c(cccc13)CC2)C1CCCN(Cc2cccnc2)C1 (stereo not drawn) | -63.4 |
| CC(C)CCn1cnc2c(cnn2-c2ccc(F)cc2)c1=O | -3.95 |
| CC1(C)CC(=O)C=C(NC2CCCCCC2)C1 | -1.93 |
| CC(C)(C)C(=O)N1CCC(O)(CS(=O)(=O)c2ccc(Cl)c(Cl)c2)CC1 | -5.3 |
| N#CC(C#N)=Cc1ccc(N2CCOCC2)cc1 | -10.7 |
| COc1ccc(CN2CCCCC2c2cccnc2)cc1C (stereo not drawn) | 0.438 |
| CCN(CC)CCN(C(=O)c1ccc(S(=O)(=O)N(CC)c2ccccc2)cc1)c1nc2c(OC)ccc(OC)c2s1.Cl | -27 |
| Cc1nc2c3cc(F)ccc3n(CCN3CCCCC3)c2s1.Cl | -69.9 |
| COc1ccc(NC(=O)Nc2nnc(N3CCC(C)CC3)s2)cc1OC | -0.885 |
| O=C(NCC(c1cccnc1)N1CCN(c2ccc(F)cc2)CC1)c1ccccc1 (stereo not drawn) | -40.2 |
| O=C(NCc1ccccc1)c1cccc(S(=O)(=O)N2CCOCC2)c1 | 0.662 |
| CC(C)n1c(N2CCN(CC(=O)Nc3ccc4c(c3)OCCO4)CC2)nc2ccccc21 | -65.4 |
| O=c1ccc2cc(S(=O)(=O)N3CCN(c4ccc(Cl)cc4)CC3)ccc2o1 | -52.8 |
| O=C(CN1C(=O)NC2(CCc3ccccc32)C1=O)NCc1ccccc1Cl (stereo not drawn) | 7.01 |
| COc1cccc(C(=O)NCCN2CCN(c3ccc(Cl)cc3)CC2)c1 | -49.8 |
| OCCCNc1nc(-c2ccc(Cl)cc2)nnc1-c1ccc(Br)cc1 | -61.5 |
| COc1ccccc1NC(=S)N(Cc1ccccc1)Cc1cccs1 | 14.9 |
| O=[N+]([O-])c1ccc(NC(=S)N/C(=N/CS(=O)(=O)c2ccccc2)c2ccccc2)cc1 | -25.1 |
| Cc1ccc(/C=N/Nc2nc(C(C)(C)C)cs2)o1.Cl | -22.5 |
| COC(=O)[C@@H](NC(=O)c1ccc2c(c1)S(=O)(=O)c1ccccc1C2=O)C(C)C | 8.57 |
| C=CC[N+]1(C)CC[C@]23c4c5ccc(O)c4O[C@H]2C(=O)CC[C@@]3(O)[C@H]1C5.[I-] (stereo partly drawn) | 17.8 |
| O=c1cc(CN2CCc3ccccc32)c2ccc(O)cc2o1 | -0.218 |

| Compound | hERG current change (%, negative = inhibition) at 10uM [%] |
| --- | --- |
| CC1CCN(C(=O)c2ccccc2NS(=O)(=O)c2ccccc2)CC1 | 8.52 |
| O=C(CSc1nnc(-c2cccs2)o1)NCc1ccco1 | -0.74 |
| Cc1ccc(C)c(Cn2cnc3c(nnn3-c3ccc(F)cc3)c2=O)c1 | -2.53 |
| COc1ccc(S(=O)(=O)n2ccc(-c3ccc(OCCN(C)c4ccccn4)cc3)n2)cc1 | 11.4 |
| COc1cc2nc(N3CCN(C(=O)c4ccco4)CC3)nc(N)c2cc1OC.Cl | -35.9 |
| O=C(c1ccco1)N1CCN(C(=O)c2cc3ccccc3oc2=O)CC1 | -13.2 |
| O=C(c1ccccc1[N+](=O)[O-])N1CCCN(C(=O)c2ccccc2[N+](=O)[O-])CC1 | -14.8 |
| COc1ccc(C(C)NC(=S)NCc2ccc(F)cc2)cc1OC (stereo not drawn) | -5.63 |
| O=Cc1c(Cl)cccc1Cl | 13.9 |
| CCOC(=O)C1CCN(C(=O)c2ccc(OCC(=O)Nc3cccc(C(F)(F)F)c3)cc2)CC1 | -55.5 |
| COc1ccc(/C=N/NC(=O)Cc2csc(Nc3cccc(C(F)(F)F)c3)n2)cc1C | 10.7 |
| CCCCn1c(CN2CCN(c3cccc(Cl)c3)CC2)nc2c1c(=O)n(C)c(=O)n2C | -56.3 |
| CCOc1ccccc1CN1CCN(Cc2nc3ccccc3s2)CC1CCO (stereo not drawn) | -74.8 |
| CC(O)CNC(=O)c1ccc(-c2nn(C)c(=O)c3ccccc23)cc1 (stereo not drawn) | -0.479 |
| CC1(C)CC(=O)C(C=NCCN2CCN(C(=O)c3ccc(Br)cc3)CC2)=C(O)C1 | -48.2 |
| CCOc1ccc(S(=O)(=O)NCCC(=O)OCC(=O)Nc2cc(C)on2)cc1 | -44.1 |
| CC(C)N(CCCNC(=O)C1CCN(C(=O)c2cc3sccc3n2C)CC1)Cc1ccccc1 | -23.2 |
| CN(C)S(=O)(=O)c1cccc(NC(=O)COC(=O)c2ccc3c(c2)OCO3)c1 | -19.4 |
| COC(=O)C1=C(C)N(Cc2ccccc2)C(=NCCc2ccccn2)N[C@H]1c1cccc(F)c1 | -60.4 |
| CC(C)Cn1c(SCC(=O)N2CCN(S(=O)(=O)c3ccccc3)CC2)nc2ccccc21 | 0.539 |
| COc1ccc(N2CCN(C(=O)CCC(=O)NNc3nc4ccccc4c4nc(C)nn34)CC2)cc1 | -29.1 |
| NC(=O)CSC1=Nc2ccccc2C2=NC(CC(=O)NCc3cccs3)C(=O)N12 (stereo not drawn) | 11.2 |
| Cc1oc(-c2ccc(Cl)cc2)nc1CS(=O)CC(=O)NCCCN1CCN(Cc2ccccc2)CC1 (stereo not drawn) | -62.1 |
| CO/N=C/NC(=O)NOCc1ccc(Cl)cc1Cl | -11.5 |
| CC(=O)c1ccc(OCc2ccc(C(=O)c3ccccc3)cc2)cc1 | 0.433 |
| Cc1ccc(S(=O)(=O)N(Cc2cc3ccccc3[nH]c2=O)CC2CCCO2)cc1 (stereo not drawn) | 10.5 |
| CN(C)CCCN(C(=O)c1ccc(N2C(=O)CCC2=O)cc1)c1nc2c(F)cccc2s1.Cl | -0.103 |
